From PubChem
A selection: hits, their analogues and other compounds. The true share with any hit is near 18%.
TGFb SMAD3 inh: blocks TGF-b signaling; HepG2 CAGA-GFP TGF-b/SMAD3 reporter, GFP fluorescence, 18 h; TGF-beta stimulated, 500 pg/mL final; AID 588855; Potency, µM (highest dose often 46.1 µM), for the others: at the top dose activity, negative = inhibition, actives largely listed as inhibitors; 1.2% of 410,000 active; further: potency means the concentration at half of the fitted maximal effect; on the % scale 0 is the no-effect control and ±100 the full control effect; nearly all actives have a fitted effect of over 65% in size
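HEPG2 CAGA-GFP cells (1000/well, DMEM with 1% FBS) were pre-incubated 2 h at 37 degrees C, given compound by pin tool, then stimulated with TGF-beta at 500 pg/mL final for 18 h before per-cell GFP fluorescence imaging.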
TDP1 cell noCPT: qHTS for Inhibitors of human tyrosyl-DNA phosphodiesterase 1 (TDP1): qHTS in cells in absence of CPT | DT40 Tdp1-/- hTDP1 cells, no CPT, ATP luminescence, 48 h | Potency, µM (highest dose often 46.2 µM), for inactives: at the top dose activity change, negative = growth inhibition, actives largely listed as inhibitors | 15% of 420,000 active | AID 686978, 2013; further: potency means the concentration at half of the fitted maximal effect; on the % scale 0 is the no-effect control and ±100 the full control effect; nearly all actives have a fitted effect of over 55% in size
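Cells were dispensed at 400 per well, compounds added by pin tool, plates incubated ≥48 hr at 37 °C, then CellTiter-Glo added for 30 min at room temperature before luminescence reading. Line: DT40 Tdp1-/- complemented with hTDP1; camptothecin omitted.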
TDP1 inh: inhibitors of human tyrosyl-DNA phosphodiesterase TDP1; Q9NUW8; recombinant TDP1, AlphaScreen DNA substrate cleavage; Potency, µM (highest dose often 130 µM), for the others: at the highest dose activity change, negative = inhibition, hits mostly inhibitors; 0.28% of 350,000 active; further: potency means the concentration at half of the fitted maximal effect; on the % scale 0 is the no-effect control and ±100 the full control effect; nearly all actives have a fitted effect of over 40% in size
Target sequence (Q9NUW8 whole entry, looked up): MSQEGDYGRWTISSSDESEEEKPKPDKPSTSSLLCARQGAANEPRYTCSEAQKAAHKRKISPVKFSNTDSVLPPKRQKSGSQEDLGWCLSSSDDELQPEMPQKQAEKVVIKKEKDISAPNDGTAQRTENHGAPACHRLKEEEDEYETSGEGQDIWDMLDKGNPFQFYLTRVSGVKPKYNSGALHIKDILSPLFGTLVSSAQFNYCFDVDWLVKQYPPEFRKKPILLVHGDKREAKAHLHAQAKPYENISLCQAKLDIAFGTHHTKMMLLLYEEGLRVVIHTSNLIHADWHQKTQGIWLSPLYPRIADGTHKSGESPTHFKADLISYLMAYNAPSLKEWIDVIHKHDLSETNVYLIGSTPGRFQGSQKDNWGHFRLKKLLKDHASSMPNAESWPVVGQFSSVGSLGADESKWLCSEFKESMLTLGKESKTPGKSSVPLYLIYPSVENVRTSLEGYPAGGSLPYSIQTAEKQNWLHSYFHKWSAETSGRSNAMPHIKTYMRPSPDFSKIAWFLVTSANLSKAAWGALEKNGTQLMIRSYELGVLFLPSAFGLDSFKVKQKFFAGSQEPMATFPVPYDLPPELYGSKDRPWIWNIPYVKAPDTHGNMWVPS
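AlphaScreen read-out: signal falls as enzyme removes the 3' tyrosine-FITC from a 5'-biotinylated DNA oligo (15 nM, 5 min, RT). Enzyme was E. coli-made recombinant Tdp1 at 1 nM, exposed to compound for 15 min beforehand; beads 10 ug/ml, 10 min.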
IL1B secr inh: inhibitors of inflammasome signaling (IL-1 beta secretion) | THP-1 LPS/ATP IL-1B secretion, AlphaLISA, 16 h; hits give low values | activity change, % at 57.5 µM | 4.7% of 360,000 active; in the data active means activity change below about -50%; inconclusive means mostly about -30% to -49%; further: on the % scale 0 is the no-effect control and ±100 the full control effect
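THP-1 cells pretreated 1 hr with compounds (up to 57.5 uM final), then stimulated with LPS (250 ng/mL final) plus ATP (1.25 mM final); secreted IL-1B measured by AlphaLISA after 16 hr, decreased signal indicating inhibition.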
DT40 TDP1 CPT: DT40-hTDP1 cell growth loss with CPT | 12% of 420,000 active | chicken DT40 Tdp1-/-;hTDP1 cells + 20 nM CPT, ATP luminescence, 48 h | Potency, µM (highest dose often 46.2 µM), for inactives: at the highest dose activity change, negative = growth inhibition, most hits filed as inhibitors; further: potency means the concentration at half of the fitted maximal effect; on the % scale 0 is the no-effect control and ±100 the full control effect; nearly all actives have a fitted effect of over 55% in size
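Cell growth measured by CellTiter-Glo luminescence after a minimum 48 h, 37 C compound exposure with 20 nM CPT in Tdp1-knockout DT40 cells stably expressing hTDP1, seeded 400/well; qHTS titration format.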
HepG2 viability: kills HepG2 cells in TGF-b inhibitor counter-screen; HepG2 CAGA-GFP viability, ATP luminescence, 18 h; Potency, µM (top dose mostly 46.1 µM), for inactives: at the top dose activity change, negative = cytotoxicity, hits mostly cytotoxic; 0.76% of 410,000 active; AID 588856; further: potency means the concentration at half of the fitted maximal effect
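HepG2 CAGA-GFP cells (1000/well, DMEM with 1% FBS) received compound, then TGF-beta at 500 pg/mL final, and were incubated 18 hours at 37 degrees C. Viability was read by CellTiter-Glo luminescence. Media-only wells were set as complete cell-killing and DMSO as no toxicity.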
The depositor's hits bear a star; [ ] = dose if it differs, or a comment. Unless noted, the call rests on the fitted dose curve; in most records, active means well fitted curve in the direction sought with a large enough effect; inconclusive means small, poorly fitted or top-dose-only effect, or another doubt; inactive means no such curve, though single readings can be large; an effect the other way counts as inactive or inconclusive.

Results for O=C(O)c1cc(-c2ccc(/C=C3\NC(=O)N(c4ccc(Cl)cc4)C3=O)o2)ccc1Cl ?
TGFb SMAD3 inh: inconclusive; TDP1 cell noCPT: -11%; TDP1 inh: 6.3µM*; IL1B secr inh: -11; DT40 TDP1 CPT: -7%; HepG2 viability: -7%

What do the screens show for `CCOc1ccc(CN(C(=O)c2nc(SC)ncc2Cl)C2CCS(=O)(=O)C2)cc1` (configuration not stated)?
TGFb SMAD3 inh: -15%; TDP1 cell noCPT: 16µM*; TDP1 inh: 0%; DT40 TDP1 CPT: -25%; HepG2 viability: -19%

What do the screens show for `Oc1ccc(C[C@H]2CNC(=S)N2CC2CCCN2C[C@H](Cc2ccc(O)cc2)N2C[C@H](Cc3ccccc3)N(CCc3ccccc3)C2=S)cc1` (some centres not stated)?
TGFb SMAD3 inh: inconclusive; TDP1 cell noCPT: 21µM*; IL1B secr inh: -22; DT40 TDP1 CPT: inconclusive; HepG2 viability: -6%

How did CCOC(=O)C1(Cc2cccc(Cl)c2)CCCN(C(=O)c2c(CC)noc2C)C1 (configuration not stated) do in these assays?
TGFb SMAD3 inh: -8%; TDP1 cell noCPT: 12µM*; TDP1 inh: 7%; IL1B secr inh: 38; DT40 TDP1 CPT: inconclusive; HepG2 viability: -28%

How did COc1cc2ccccc2cc1C(=O)NC1CCC(C)CC1 (configuration not stated) do in these assays?
TGFb SMAD3 inh: 0%; TDP1 cell noCPT: -62%; TDP1 inh: -6%; IL1B secr inh: -51*; DT40 TDP1 CPT: inconclusive; HepG2 viability: -23%

What do the screens show for `COC(=O)NC(c1cccs1)C(C(C)=O)C(=O)OC` (configuration not stated)?
TDP1 inh: 1%[21 µM]

Results for Cn1c(=O)n(CCc2ccccc2)c(=O)c2c1nc1n2CCCN1CCc1ccccc1 ?
TGFb SMAD3 inh: 3%; TDP1 cell noCPT: 7.3µM*; TDP1 inh: 9%; IL1B secr inh: inconclusive; DT40 TDP1 CPT: 12µM*; HepG2 viability: -30%

Results for CN1CCN(CCC(=O)N2c3ccccc3Sc3ccc(C(F)(F)F)cc32)CC1 ?
TGFb SMAD3 inh: inconclusive; TDP1 cell noCPT: inconclusive; TDP1 inh: 6%; IL1B secr inh: inconclusive; DT40 TDP1 CPT: inconclusive; HepG2 viability: -32%

Results for CCOC(=O)C1=CCC2c3c(c4ccccc4n3C)C(=O)C1N2C(=O)OC(C)(C)C (configuration not stated) ?
TGFb SMAD3 inh: -1%; TDP1 cell noCPT: inconclusive; TDP1 inh: 1%; IL1B secr inh: -25; DT40 TDP1 CPT: inconclusive; HepG2 viability: -23%

How did Cc1ccc(OCCNC(=O)c2ccc3ccccc3n2)cc1 do in these assays?
TGFb SMAD3 inh: -16%; TDP1 cell noCPT: inconclusive; IL1B secr inh: -3; DT40 TDP1 CPT: inconclusive; HepG2 viability: -25%

Results for CC(C)OC(=O)c1ccc(COC(=O)c2cccc(-c3nnc(-c4ccccc4)o3)c2)cc1 ?
TGFb SMAD3 inh: 0%; TDP1 cell noCPT: inconclusive; TDP1 inh: 1%; IL1B secr inh: 12; DT40 TDP1 CPT: -25%; HepG2 viability: -74%

How did CSCCC(NC(=O)c1ccccc1Br)C(=O)N1CCCCCCC1 (configuration not stated) do in these assays?
TGFb SMAD3 inh: 1%; TDP1 cell noCPT: -19%; TDP1 inh: 0%; IL1B secr inh: -3; DT40 TDP1 CPT: -12%; HepG2 viability: -19%

How did O=C(CN1CCN(c2cnn(-c3ccccc3)c(=O)c2Cl)CC1)NC1CCS(=O)(=O)C1 (configuration not stated) do in these assays?
TGFb SMAD3 inh: -8%; TDP1 cell noCPT: 1%; TDP1 inh: 1%; IL1B secr inh: 4; DT40 TDP1 CPT: 1%; HepG2 viability: 5%

How did C=C1OC(CO)(n2cnc3c(N)ncnc32)C(O)C1O (configuration not stated) do in these assays?
TGFb SMAD3 inh: -2%; TDP1 cell noCPT: inconclusive; TDP1 inh: 0%; DT40 TDP1 CPT: 4%; HepG2 viability: 8%

Results for C#CC1(O)CCC2C3CCc4cc(O)cc(C)c4C3CCC21C (configuration not stated) ?
TGFb SMAD3 inh: inconclusive; TDP1 cell noCPT: inconclusive; IL1B secr inh: 2; DT40 TDP1 CPT: 16µM*; HepG2 viability: -43%
